Potency and affinity values are given separately.
The molecules below were run against Cell division control protein 42 homolog (Homo sapiens) (UniProt P60953) (assay: wildtype Cdc42 GTP-binding inhibitors, dose response, biochemical, multiplex bead flow cytometry, Bodipy-FL-GTP (AID 1334)). Conditions: bead-based flow cytometry, Bodipy-FL-GTP binding to GST-Cdc42; at 100 µM (top of the series) unless noted.
Chain of Cell division control protein 42 homolog (Homo sapiens) (P60953 whole entry, looked up): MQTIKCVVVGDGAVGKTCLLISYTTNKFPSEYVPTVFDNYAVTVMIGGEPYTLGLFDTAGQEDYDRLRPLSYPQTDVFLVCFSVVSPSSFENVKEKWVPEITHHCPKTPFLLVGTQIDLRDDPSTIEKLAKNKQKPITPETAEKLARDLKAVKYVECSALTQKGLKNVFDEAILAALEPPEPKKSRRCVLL

SMILES	fluorescence, percent of control (lower = inhibition) [%]
O=C(c1cccnc1SCCc1ccccc1)N1CCOCC1	77.3
COc1cc(/C=N/NC(=O)CCN2CCN(c3ccccc3)CC2)cc(OC)c1OC	34.6
O=C(O)c1ccc(CNCc2ccccc2Cl)s1	62
CCN(CC)c1ccc(/C=N/OCC(=O)Nc2cccc(C)c2)cc1	65.3
CCc1ccccc1NCc1sc(C(=O)O)cc1C	61.1
COc1ccc(-c2nn3c(-c4ccco4)nnc3s2)cc1OC	39.1
CS(=O)(=O)Nc1ccc(Br)cc1C(=O)c1ccccc1	46.4
Cn1c(N/N=C/c2cccs2)nc2c1c(=O)n(Cc1ccccc1)c(=O)n2C	39.1
Cc1ccc(C(C)C)c(OCCSc2nc3ccccc3n2CC(=O)O)c1	56.7
OCC(CO)(CO)NCc1ccc(-c2ccccc2)cc1	49.9
CCC(Oc1ccc2ccccc2c1)C(=O)O (centres undefined)	123
CCOc1ccccc1C1C(C(=O)OC)=C(N)OC2=C1C(=O)CCC2 (centres undefined)	90
O=C(O)c1ccc(COc2ccc(F)cc2)o1	61.2
COc1cc2[nH]c(=S)nc(NCCc3ccc(C)cc3)c2cc1OC	26.6
CC(C)(C)c1ccc(OCCn2cc(C(=O)O)c3ccccc32)cc1	57.9
COc1ccc(C2=Nn3c(nnc3-c3ccccc3)SC2)cc1OC	37.5
COc1cc(/C=N/Nc2nn3cnnc3c3ccccc23)ccc1O	50.3
Cc1ccc(Nc2cc(C(=O)O)c3ccccc3n2)c(C)c1	60.5
COc1cc2c(C)nc3c(c(C)nn3-c3ccccc3)c2cc1OC	32.3
O=C(O)c1ccc(CNCc2ccc(F)cc2)cc1	43.1

SMILES	fluorescence, percent of control (lower = inhibition) [%]
COc1ccc(CC(C)N2CCN(Cc3ccccc3)CC2)c(OC)c1 (centres undefined)	38.1
O=C(Cn1nc(-c2ccccc2)c2ccccc2c1=O)Nc1ccccn1	45.6
CCCN(CC1CC1)C(=S)Nc1ccc(Oc2ccccc2)cc1	26.1
Cc1cccc(CNc2nc(C)ccc2C(=O)O)c1	60.7
CC(SC(=S)N(C)Cc1cccs1)C(=O)O (centres undefined)	83.3
O=c1c2ccccc2nc2c3ccccc3c(NCc3cccnc3)nn12	27.9
COc1ccc(C(=O)N/C(=C\c2cccc([N+](=O)[O-])c2)C(=O)Nc2cccc(C(=O)O)c2)cc1	35.1
O=C(O)c1ccc(CSCc2ccccc2Cl)o1	57.8
O=C(C#Cc1cccc(O)c1)c1ccc([N+](=O)[O-])cc1	71.6
CCOc1ccc(-n2nc3c(=O)[nH]nc(C)c3c2C)cc1	46.5
O=C(CNC(=O)Cc1ccccc1)N=Nc1c(O)n(Cc2ccc3c(c2)OCO3)c2ccccc12	36.1
CCOC(=O)c1c(-c2ccccc2)csc1NC(=O)/C(C#N)=C/c1ccc(O)c(OC)c1	79.7
C/C(=N\Nc1cc(C)nc(-c2ccccc2)n1)c1cccc([N+](=O)[O-])c1	33.6
C=CCn1c(SCC(=O)Nc2ccc3c(c2)OCO3)nnc1-c1cc(Br)ccc1O	66.9
CC(C)OCCCn1c(=NC(=O)c2ccncc2)c(C#N)cc2c(=O)n3ccccc3nc21	88.2
COc1cccc(NC(=O)CSc2nc3c([nH]c4ccccc43)c(=O)n2C)c1	42.8
COc1ccc(OCCSc2nc3nc(C)cc(C)n3n2)cc1	45.5
CCc1nnc(NC(=O)CSc2nnc(CNc3ccc(F)cc3)n2C2CCCCC2)s1	52
CCOC(=O)c1ccc2ncc(-c3ccccc3)nc2c1	33.5
